The results in this text go back to PubChem BioAssay (NCI).

Compounds without any hit were thinned out: in the full panel of roughly 83,000, 20% have a hit.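 The endpoint reported here, percent growth, reads 100 for growth as untreated, 0 for no net growth and -100 for all cells dead.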 A number with no mark means an inactive call. Activity calls are given as the source filed them. Rule for the calls: active = growth percent below 10; inactive = the rest.

Some test systems named below: SK-MEL-2 melanoma; EKVX NSCLC; SN12C renal; UO-31 renal; TK-10 renal; A498 renal; CCRF-CEM leukemia; MOLT-4 leukemia; SR leukemia; RPMI-8226 leukemia; OVCAR-8 ovarian; OVCAR-5 ovarian; OVCAR-4 ovarian; SK-OV-3 ovarian; IGROV1 ovarian; HS 578T breast; NCI/ADR-RES ovarian; OVCAR-3 ovarian.
Common to all, as to experiment: NCI-60 one-dose screen, 48 h (100 = growth as untreated, 0 = no growth, -100 = all killed)
What all share (settings): 10 µM unless noted

`CN(C)CCCOc1c(Br)cc(/C=C/C(=O)N(C)CCc2cc(Br)c(OCCCN(C)C)c(Br)c2)cc1Br`: the growth was 89.3% in the assay on SK-MEL-2 melanoma; 78.7% in the assay with EKVX NSCLC; 72.8% in the assay with SN12C renal; 65.7% with UO-31 renal; 106% in the assay on TK-10 renal; 60.5% in the assay with A498 renal. For the same compound, the growth was 4.13% (active) in the assay on CCRF-CEM leukemia; -1.09% (active) in the assay on MOLT-4 leukemia; -34.5% (active) in the assay on SR leukemia; -23.6% (active) in the assay on RPMI-8226 leukemia; 30.7% in the assay with OVCAR-8 ovarian; 79.1% in the assay with OVCAR-5 ovarian. Besides, the growth with OVCAR-4 ovarian was 79.7%; in the assay with SK-OV-3 ovarian, 102%; with IGROV1 ovarian, 48.2%; in the assay on HS 578T breast, 75.7%; with NCI/ADR-RES ovarian it was 56.6%.

As to `C#C[C@H](O)/C=C/CCCCCCC#C[C@H](O)CC[C@@H](O)C#CCCCCCC/C=C/[C@@H](O)C#C`, the growth was 92.7% with SK-MEL-2 melanoma; 90.2% in the assay with EKVX NSCLC; 69.1% with SN12C renal; -82.6% (active) in the assay on UO-31 renal; 106% in the assay with TK-10 renal; 102% in the assay on A498 renal. Moreover, the growth in the assay with CCRF-CEM leukemia is -37.3% (active); in the assay on MOLT-4 leukemia it was 0.882% (active); in the assay with SR leukemia, -22.8% (active); with RPMI-8226 leukemia, 21.3%; in the assay with OVCAR-8 ovarian, 89.1%; in the assay on OVCAR-5 ovarian, 111%. The growth in the assay with OVCAR-4 ovarian was 101%; in the assay on SK-OV-3 ovarian, 105%; with IGROV1 ovarian it was -37.6% (active); in the assay with OVCAR-3 ovarian, 96%; in the assay with HS 578T breast, 95.9%; in the assay with NCI/ADR-RES ovarian, 54.5%.

For the compound `C/C(=N/O)c1ccc(NC(=O)Cn2nc(-c3ccc(Cl)cc3)nc2N)cc1`, the growth is 84.9% in the assay on SK-MEL-2 melanoma; 98.6% with EKVX NSCLC; 102% with SN12C renal; 66% with UO-31 renal; 120% with TK-10 renal; 103% in the assay on A498 renal. The growth in the assay on CCRF-CEM leukemia is 85.8%; in the assay on MOLT-4 leukemia, 66.7%; in the assay with SR leukemia, 81.2%; with RPMI-8226 leukemia it was 93.4%; in the assay on OVCAR-8 ovarian it was 81.6%; with OVCAR-5 ovarian it was 108%. Moreover, the growth in the assay with OVCAR-4 ovarian is 119%; in the assay on SK-OV-3 ovarian, 72.6%; in the assay on IGROV1 ovarian, 89.7%; in the assay on OVCAR-3 ovarian it was 104%; in the assay with HS 578T breast, 88.5%; in the assay with NCI/ADR-RES ovarian, 99.6%.

For `CCOC(=O)c1noc2c1CCc1cn(Cc3cc(OC)cc(OC)c3)cc1-2`, the growth with SK-MEL-2 melanoma was 92.1%; with EKVX NSCLC it was 98.1%; with SN12C renal it was 107%; with UO-31 renal, 84%; in the assay on TK-10 renal, 81.7%; in the assay on A498 renal it was 107%. Further, the growth with CCRF-CEM leukemia is 102%; with MOLT-4 leukemia, 79.5%; in the assay on SR leukemia, 91.1%; with RPMI-8226 leukemia, 99.9%; with OVCAR-8 ovarian it was 107%; with OVCAR-5 ovarian, 108%. In addition, the growth in the assay on OVCAR-4 ovarian is 113%; in the assay with SK-OV-3 ovarian it was 101%; in the assay on IGROV1 ovarian, 110%; in the assay with HS 578T breast, 99.7%; in the assay on NCI/ADR-RES ovarian, 97.9%.

For the compound `Cc1nc(N)nc(SCc2ccccc2)c1Br`, the growth was 89.9% with SK-MEL-2 melanoma; 85.7% in the assay on EKVX NSCLC; 91.6% in the assay on SN12C renal; 54.7% in the assay with UO-31 renal; 112% in the assay on TK-10 renal; 63.4% in the assay on A498 renal. The growth is 82.4% in the assay on CCRF-CEM leukemia; 63.7% in the assay on MOLT-4 leukemia; 74.4% with SR leukemia; 81.1% in the assay on RPMI-8226 leukemia; 89.9% in the assay with OVCAR-8 ovarian; 111% in the assay with OVCAR-5 ovarian. Besides, the growth is 86.2% in the assay on OVCAR-4 ovarian; 84.2% with SK-OV-3 ovarian; 82.7% in the assay with IGROV1 ovarian; 107% with OVCAR-3 ovarian; 87.6% in the assay on HS 578T breast; 95.9% in the assay with NCI/ADR-RES ovarian.

In the case of `COc1cc(Br)c(-c2nc(-c3ccccc3)c(-c3ccccc3)n2Cc2ccccc2)cc1OC`, the growth was 44.8% with SK-MEL-2 melanoma; 47.9% in the assay with EKVX NSCLC; 66.5% in the assay on SN12C renal; 30.4% in the assay with UO-31 renal; 62.3% in the assay on TK-10 renal; 73.8% with A498 renal. The growth in the assay with CCRF-CEM leukemia is 54.3%; with MOLT-4 leukemia, 23.4%; in the assay with SR leukemia, 47.3%; in the assay on RPMI-8226 leukemia, 40.8%; with OVCAR-8 ovarian it was 55%; in the assay on OVCAR-5 ovarian, 77.1%. Besides, the growth in the assay on OVCAR-4 ovarian was 48.6%; with SK-OV-3 ovarian it was 39.5%; in the assay with IGROV1 ovarian, 49.4%; in the assay with OVCAR-3 ovarian, 68.6%; with HS 578T breast, 88.7%; in the assay on NCI/ADR-RES ovarian it was 48.9%.

On to `O=C1CCC(c2c(O)cc(O)c3c(=O)c(O)c(-c4ccc(O)c(O)c4)oc23)N1` (configuration not stated), for which the growth was 98.2% with SK-MEL-2 melanoma; 106% in the assay with EKVX NSCLC; 105% in the assay on SN12C renal; 82.6% in the assay on UO-31 renal; 92.7% with TK-10 renal; 92.1% in the assay with A498 renal. Moreover, the growth is 103% in the assay on CCRF-CEM leukemia; 92.2% in the assay on MOLT-4 leukemia; 96.2% with SR leukemia; 99.5% in the assay with RPMI-8226 leukemia; 105% in the assay on OVCAR-8 ovarian; 104% in the assay on OVCAR-5 ovarian. The growth in the assay with OVCAR-4 ovarian is 108%; with SK-OV-3 ovarian it was 85.1%; with IGROV1 ovarian it was 107%; with OVCAR-3 ovarian, 101%; in the assay on HS 578T breast it was 100%; with NCI/ADR-RES ovarian, 96.8%.

For `COc1ccc(/C=C/C(=O)c2ccc(NC(=O)CSc3nnc(-c4cc(OC)c(OC)c(OC)c4)o3)cc2)cc1`, the growth in the assay with SK-MEL-2 melanoma was 37.7%; in the assay with EKVX NSCLC, -2.83% (active); in the assay on SN12C renal, -43.5% (active); in the assay on UO-31 renal, -85.3% (active); in the assay on TK-10 renal it was 78.8%; with A498 renal, 90.5%. Moreover, the growth with CCRF-CEM leukemia is -1.51% (active); in the assay with MOLT-4 leukemia, -25.9% (active); with SR leukemia it was -60.5% (active); with RPMI-8226 leukemia, -43.7% (active); with OVCAR-8 ovarian it was -14.3% (active); with OVCAR-5 ovarian it was 7.48% (active). Further, the growth is -49.9% (active) with OVCAR-4 ovarian; 85.2% in the assay with SK-OV-3 ovarian; -39.2% (active) in the assay on IGROV1 ovarian; -93.8% (active) in the assay with OVCAR-3 ovarian; 45.3% with HS 578T breast; 3.13% (active) with NCI/ADR-RES ovarian.
